Records with an inconclusive call do not appear. The source holds several records for some structures; these can differ, active in one and inactive in another. Activity calls are given as the source filed them. Rule for the calls, unless noted: active = hit-call score of the fitted dose curve at least 0.9, where 1 is the maximum; inactive = score below 0.9.
Legend:
[1] = target: Norway rat Vesicular Monoamine Transporter (VMAT2), neurotransmitter transporter, Slc18a2 (gene 25549) (UniProt Q01827); experiment: NVS_TR_rVMAT2: NovaScreen (NVS) Transporter Assay for Norway rat Vesicular Monoamine Transporter (VMAT2), neurotransmitter transporter (AID 2283376; active = hit-call score of the fitted dose curve at least 0.9, where 1 is the maximum;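 note: actives lower the bound radioligand signal below the DMSO level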)
Procedure, shortened: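 Using rat forebrain membranes, specific radioligand binding to VMAT2 was measured by filtration and scintillation counting after 1 hour. Chemicals screened at 25 uM in duplicate, actives retested in concentration series, DMSO baseline.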

[2] = TOX21_p53_BLA_p2_viability: Viability Assessment in the Tox21 HCT-116 p53 Agonism Beta-lactamase Assay, Phase 2 (AID 2283591; active = hit-call score of the fitted dose curve at least 0.9, where 1 is the maximum;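 note: compound exposure lasted 16 h at 37 °C; actives lower the ATP signal meaning cytotoxicity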)
Procedure, shortened: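 Cytotoxicity readout: CellTiter-Glo ATP luminescence, 30 min at room temperature, after the beta-lactamase read. Cells were HCT116 exposed 16 h at 37C to compounds pin-transferred at 217-fold dilution from DMSO stocks.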

[3] = TOX21_p53_BLA_p3_viability: Viability Assessment in the Tox21 HCT-116 p53 Agonism Beta-lactamase Assay, Phase 3 (AID 2283593; active = hit-call score of the fitted dose curve at least 0.9, where 1 is the maximum;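 note: cells exposed to compound for 16 h before reading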)
Procedure, shortened: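 Cellular ATP was quantified by CellTiter-Glo luminescence, read after 30 min at room temperature. Beforehand, HCT116 cells (4000/well) received compound 5 h post-seeding, 217-fold diluted from DMSO, then incubated 16 h at 37C.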

[4] = TOX21_p53_BLA_p4_viability: Viability Assessment in the Tox21 HCT-116 p53 Agonism Beta-lactamase Assay, Phase 4 (AID 2283597; active = hit-call score of the fitted dose curve at least 0.9, where 1 is the maximum;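 note: hits lower the luminescence signal meaning cytotoxicity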)
Procedure, shortened: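 Readout: ATP luminescence (CellTiter-Glo), measured 30 min after reagent addition at RT. The reagent followed a 2 h CCF4-AM incubation, and the cells had been exposed to compound for 16 h at 37C.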

[5] = TOX21_p53_BLA_p5_viability: Viability Assessment in the Tox21 HCT-116 p53 Agonism Beta-lactamase Assay, Phase 5 (AID 2283600; active = hit-call score of the fitted dose curve at least 0.9, where 1 is the maximum)
Procedure, shortened: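 Workflow: seed 4000 cells per well, wait 5 h, add compounds (DMSO, 217-fold dilution), incubate 16 h, load CCF4-AM 2 h, add CellTiter-Glo, read luminescence after 30 min.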

[6] = CCTE_Shafer_MEA_dev_firing_rate_mean: CCTE's Neural Network Formation Assay for Mean Firing Rate, Shafer Lab (AID 2284031)
Procedure, shortened: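 Extracellular spike frequency, AUC over DIV 5–12 recordings, in rat cortical neuron MEA cultures dosed from plating; loss direction vs DMSO.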

[7] = CCTE_Shafer_MEA_dev_per_burst_spike_percent: CCTE's Neural Network Formation Assay for Percent of Spikes in a Burst, Shafer Lab (AID 2284032)
Procedure, shortened: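 Value is trapezoidal AUC over recordings on days 5, 7, 9 and 12 of the well-mean fraction of spikes falling in single-electrode bursts; rat cortical cultures exposed continuously from plating, treatment renewed DIV 5 and 9, fitted downward against DMSO.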

[8] = CCTE_Shafer_MEA_dev_burst_rate: CCTE's Neural Network Formation Assay for Burst Rate, Shafer Lab (AID 2284042)
Procedure, shortened: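 Rat primary cortical cultures on PEI/laminin MEA; compound from plating, re-dosed at DIV 5, 9 media change. Single-electrode bursts/recording length, well mean of active electrodes; AUC over DIV 5–12 recordings; loss-of-signal vs DMSO.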

[9] = CCTE_Shafer_MEA_dev_bursting_electrodes_number: CCTE's Neural Network Formation Assay for Number of Bursting Electrodes, Shafer Lab (AID 2284043; active = hit-call score of the fitted dose curve at least 0.9, where 1 is the maximum)
Procedure, shortened: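 Number of electrodes reaching ≥1 burst every 2 min was recorded at DIV 5, 7, 9 and 12 and collapsed as trapezoidal area under the curve. Cultures were rat cortical neurons on MEA plates, dosed continuously from plating with medium and treatment refreshed on DIV 5 and 9.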

[10] = CCTE_Shafer_MEA_dev_per_burst_interspike_interval: CCTE's Neural Network Formation Assay for Burst Interspike Interval, Shafer Lab (AID 2284044)
Procedure, shortened: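 Neurons from rat cortex plated onto PEI-coated MEA wells with laminin […] at 1.5 x 10^5 cells/well, then treated from day 0. Media and compound fully replaced on DIV 5 and 9. Extracellular spontaneous firing recorded four times; interspike interval per burst summarised as AUC.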

[11] = CCTE_Shafer_MEA_dev_burst_duration_mean: CCTE's Neural Network Formation Assay for Mean Burst Duration, Shafer Lab (AID 2284045)
Procedure, shortened: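 Mean single-electrode burst duration (first to last spike), averaged over bursting electrodes per well, then integrated as area-under-curve across recordings at days 5, 7, 9 and 12. Rat cortical cultures on MEAs, compound present from plating, refreshed at feeds.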

[12] = CCTE_Shafer_MEA_dev_interburst_interval_mean: CCTE's Neural Network Formation Assay for Mean Interburst Interval, Shafer Lab (AID 2284046);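 note: well-mean interburst interval of bursting electrodes as AUC over four recording days; curve fitted for decrease in interburst interval relative to DMSO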
Procedure, shortened: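 Rat cortical neurons, 1.5 x 10^5 cells/well, 48-well MEA; compound from day 0 through DIV 12, media and treatment renewed DIV 5/9. Recordings DIV 5, 7, 9, 12; well-mean interburst interval → trapezoidal AUC, loss direction vs DMSO.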

[13] = CCTE_Shafer_MEA_dev_inter_network_spike_interval_mean: CCTE's Neural Network Formation Assay for Mean Inter-network Spike Interval, Shafer Lab (AID 2284047)
Procedure, shortened: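 Primary rat cortical neurons on PEI-coated 48-well MEAs (16 electrodes/well) were exposed from plating day 0 to DIV 12, with dosing renewed at DIV 5 and 9. Recordings at DIV 5, 7, 9, 12 were collapsed by trapezoidal AUC, loss-of-signal fit vs DMSO.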

[14] = CCTE_Shafer_MEA_dev_network_spike_number: CCTE's Neural Network Formation Assay for Number of Network Spikes, Shafer Lab (AID 2284048);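 note: synchronized bursts across electrodes counted on days 5 7 9 12 and integrated as AUC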
Procedure, shortened: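 Number of network spikes (coordinated firing across electrodes) recorded on days 5, 7, 9 and 12 and summarised as area under the curve. Rat cortical cultures on MEA, continuous compound exposure with full medium/treatment exchange at DIV 5 and 9.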

[15] = CCTE_Shafer_MEA_dev_network_spike_peak: CCTE's Neural Network Formation Assay for Mean Number of Electrodes in Network Spike, Shafer Lab (AID 2284049)
Procedure, shortened: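 Rat cortical primary culture, 1.5 x 10^5 cells/well, 48-well MEA (16 electrodes/well). Dosing day 0 through DIV 12, full media/compound exchange DIV 5, 9. AxIS adaptive spike detection; AUC over days 5/7/9/12; loss-of-signal vs DMSO.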

[16] = CCTE_Shafer_MEA_dev_spike_duration_mean: CCTE's Neural Network Formation Assay for Mean Spike Duration, Shafer Lab (AID 2284051);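 note: mean network spike duration pooled as area under curve over DIV 5 to 12 recordings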
Procedure, shortened: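 Rat cortical primary cultures, 48-well MEA (16 electrodes/well); compound from plating, renewed DIV 5, 9. Network spike duration (AxIS adaptive detector) recorded DIV 5/7/9/12, combined as trapezoidal AUC; loss direction vs DMSO.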

[17] = CCTE_Shafer_MEA_dev_network_spike_duration_std: CCTE's Neural Network Formation Assay for Standard Deviation of Network Spike Duration, Shafer Lab (AID 2284052);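 note: hits are decreases in network spike duration SD versus DMSO vehicle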
Procedure, shortened: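 Rat cortical cultures, 1.5 x 10^5 cells/well, exposed continuously from plating to DIV 12 with media/compound renewal at DIV 5, 9. Spontaneous activity recorded DIV 5/7/9/12, AxIS adaptive spike detector; AUC across days; negative direction vs DMSO.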

[18] = CCTE_Shafer_MEA_dev_per_network_spike_spike_number_mean: CCTE's Neural Network Formation Assay for Mean Number of Spikes in a Network Spike, Shafer Lab (AID 2284053)
Procedure, shortened: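 Rat cortical primary cultures on 48-well MEA; compound from day 0, re-dosed with full media change DIV 5, 9. Recorded DIV 5, 7, 9, 12; spikes in 0.05 s window at network-spike peak ÷ total network spikes; AUC; loss vs DMSO.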

[19] = CCTE_Shafer_MEA_dev_per_network_spike_spike_percent: CCTE's Neural Network Formation Assay for Percent of Spikes in a Network Spike, Shafer Lab (AID 2284054)
Procedure, shortened: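 Metric: fraction of spikes falling in a 0.05 s window at network-spike peaks. Recordings were made on days 5, 7, 9 and 12 and collapsed by trapezoidal AUC. Cultures were rat cortical neurons on MEA plates, dosed continuously from plating, re-dosed at media changes.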

[20] = CCTE_Shafer_MEA_dev_AB: CCTE's Alamar Blue Assay for Cytotoxicity in the Neural Network Formation Assay, Shafer Lab (AID 2284083; active = hit-call score of the fitted dose curve at least 0.9, where 1 is the maximum;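 note: resazurin reduction fluorescence as viability of cultured neurons; twelve days of exposure from plating with re-dosing on DIV 5 and 9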)
Procedure, shortened: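 Rat cortical primary cultures, 1.5 x 10^5 cells/well on MEA; continuous compound exposure over 12 days of network development, re-dosed with full medium change DIV 5 and 9. Alamar Blue fluorescence; loss of signal = cytotoxicity vs DMSO baseline.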

[21] = CCTE_Shafer_MEA_dev_mutual_information_norm: CCTE's Neural Network Formation Assay for Mutual Information Normalization, Shafer Lab (AID 2284091)
Procedure, shortened: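 Shared information across electrodes, tracked on days 5, 7, 9 and 12 of network development and collapsed as trapezoidal area under the curve. Rat cortical cultures were treated continuously from plating, with treatment renewed at feeds on DIV 5 and 9; DMSO baseline, negative-direction fit.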

[22] = CCTE_Shafer_MEA_dev_correlation_coefficient_mean: CCTE's Neural Network Formation Assay for Mean Correlation Coefficient, Shafer Lab (AID 2284093)
Procedure, shortened: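 Rat cortical cultures, 1.5 x 10^5 cells/well, dosed from day 0 for 12 days. Spontaneous spikes recorded DIV 5/7/9/12; electrode-pair correlation coefficients averaged, AUC taken. Fit in loss direction vs DMSO.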

Measured: AC50

Chain of Norway rat Vesicular Monoamine Transporter (VMAT2), neurotransmitter transporter, Slc18a2 (gene 25549) (Q01827 whole entry, looked up): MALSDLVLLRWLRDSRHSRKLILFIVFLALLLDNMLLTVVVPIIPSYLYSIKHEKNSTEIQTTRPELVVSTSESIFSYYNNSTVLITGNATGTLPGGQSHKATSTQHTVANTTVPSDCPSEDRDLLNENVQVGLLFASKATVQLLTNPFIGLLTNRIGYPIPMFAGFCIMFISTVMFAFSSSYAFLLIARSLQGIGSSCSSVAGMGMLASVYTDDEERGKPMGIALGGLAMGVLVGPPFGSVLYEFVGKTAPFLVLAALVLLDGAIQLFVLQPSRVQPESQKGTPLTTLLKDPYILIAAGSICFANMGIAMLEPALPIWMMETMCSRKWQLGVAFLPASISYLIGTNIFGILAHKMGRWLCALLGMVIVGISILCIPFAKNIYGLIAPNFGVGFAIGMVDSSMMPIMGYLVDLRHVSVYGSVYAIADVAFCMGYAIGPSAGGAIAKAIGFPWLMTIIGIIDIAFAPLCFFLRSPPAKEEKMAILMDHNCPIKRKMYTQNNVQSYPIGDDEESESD

C[Si](C)O[Si](C)C
inactive: [1]

CCOP(=O)(O)OCC (tested in a mixture with another compound)
active: [2] 72.3 µM | [3] 28.7 µM | [4] 83 µM | [5] 85.2 µM
inactive: [2] | [3] | [5] | [6] | [7] | [8] | [9] | [10] | [11] | [12] | [13] | [14] | [15] | [16] | [17] | [18] | [19] | [20] | [21] | [22]

Reference: PubChem BioAssay (EPA / NIEHS)
